From PubChem
VP16 counter = counter-screen for ROR gamma inhibitors: Gal4-VP16 reporter. Drosophila S2 Gal4-VP16 UAS-luciferase, luminescence, 20 h. Potency, µM (top dose mostly 53.6 µM), without a hit: at the top dose activity, negative = inhibition, most hits filed as inhibitors. 3.5% of 310,000 active;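 note: Gal4-VP16 expression switched on by copper sulfate through the metallothionein promoter; nearly all actives have a fitted effect of over 50% in size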
DT40 TDP1 CPT = growth inhibition of DT40 Tdp1-/-;hTDP1 cells with camptothecin (screen for TDP1 inhibitors); chicken DT40 Tdp1-/-;hTDP1 cells + 20 nM CPT, ATP luminescence, 48 h; Potency, µM (doses to about 46.2 µM), without a hit: at the top dose activity change, negative = growth inhibition, actives largely listed as inhibitors; 12% of 420,000 active; AID 686979; note: nearly all actives have a fitted effect of over 55% in size
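Chicken DT40 Tdp1-/- cells stably complemented with human TDP1 were seeded at 400 cells/well in medium containing 20 nM camptothecin, exposed to pin-transferred compounds, and grown at 37 °C for at least 48 hr. Viability was read as ATP luminescence.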
ALOX12 inh = blocks human arachidonate 12S-lipoxygenase; P18054; 1.1% of 580,000 active; purified 12hLO, xylenol orange hydroperoxide absorbance; Potency, µM (doses to about 108 µM), inactives show at the top dose activity change, negative = inhibition, actives largely listed as inhibitors; AID 1671190
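Hydroperoxide product was detected by ferrous iron/xylenol orange as the 573 to 405 nm absorbance ratio. Arachidonic acid at 40 uM (final) was turned over for 30 min at room temperature by 150 nM human 12hLO, pH 7.0 Hepes buffer, after 15 min compound preincubation.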
TDP1 cell noCPT = qHTS for Inhibitors of human tyrosyl-DNA phosphodiesterase 1 (TDP1): qHTS in cells in absence of CPT; DT40 Tdp1-/- hTDP1 cells, no CPT, ATP luminescence, 48 h; 15% of 420,000 active; Potency, µM (titrated, usually from 46.2 µM), inactives show at the highest dose activity change, negative = growth inhibition, usual class: inhibitors; note: nearly all actives have a fitted effect of over 55% in size
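Cells were dispensed at 400 per well, compounds added by pin tool, plates incubated ≥48 hr at 37 °C, then CellTiter-Glo added for 30 min at room temperature before luminescence reading. Line: DT40 Tdp1-/- complemented with hTDP1; camptothecin omitted.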
ELG1 repair inh = inhibitors of ELG1-dependent DNA repair in HEK293T cells | HEK293T ELG1-luciferase reporter, luminescence, 16 h; DNA damage induced by 5-fluorouridine | Potency, µM (doses to about 46.1 µM), for the others: top-dose activity change, negative = inhibition, actives largely listed as inhibitors | 2.3% of 330,000 active | AID 504467; note: nearly all actives have a fitted effect of over 55% in size
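5-Fluorouridine DNA damage + compound/DMSO, 2,000 cells/well, 16 h, 37 °C/5% CO2. ONE-Glo, 30 min RT, luminescence. Readout = decrease in reporter signal.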
RORg inh = blocks mouse ROR gamma transcriptional activity. P51450. Drosophila S2 Gal4-RORgamma UAS-luciferase reporter, 20 h. Potency, µM (titrated, usually from 53.6 µM), without a hit: top-dose activity change, negative = inhibition, most hits filed as inhibitors. 5.4% of 310,000 active. AID 2551; note: nearly all actives have a fitted effect of over 60% in size
Target sequence (P51450 whole entry, looked up, the tested form may be a part): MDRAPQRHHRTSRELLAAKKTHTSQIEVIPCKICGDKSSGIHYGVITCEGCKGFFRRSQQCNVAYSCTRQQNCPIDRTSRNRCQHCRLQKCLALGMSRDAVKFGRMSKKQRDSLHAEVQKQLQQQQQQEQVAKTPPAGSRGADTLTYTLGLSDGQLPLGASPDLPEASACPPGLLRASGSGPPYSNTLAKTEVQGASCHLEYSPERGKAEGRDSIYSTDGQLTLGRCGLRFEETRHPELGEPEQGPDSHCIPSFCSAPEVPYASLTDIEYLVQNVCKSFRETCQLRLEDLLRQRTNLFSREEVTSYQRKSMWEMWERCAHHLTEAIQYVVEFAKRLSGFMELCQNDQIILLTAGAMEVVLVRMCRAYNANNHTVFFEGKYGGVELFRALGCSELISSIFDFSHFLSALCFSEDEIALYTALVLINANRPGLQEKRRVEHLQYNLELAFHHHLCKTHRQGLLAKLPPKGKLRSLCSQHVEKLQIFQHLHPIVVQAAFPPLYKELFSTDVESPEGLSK
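Stably transfected Drosophila Schneider cells are the test system, with ROR gamma fused to Gal4 and luciferase under UAS control; luminescence is read after 20 hr of 700 uM copper sulfate induction at ambient temperature.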
The depositor's hits bear a star. Shown are actives, neighbours in structure and some others; about 15% of the full set was active somewhere. Calls come from the whole dose curve; as a rule, active = well fitted curve in the direction sought with a large enough effect; inconclusive = small, poorly fitted or top-dose-only effect, or another doubt; inactive = no such curve, though single readings can be large; an effect the other way counts as inactive or inconclusive. % is set by controls: 0 for no effect and ±100 for the full control effect; potency is the fitted concentration of half-maximal effect.

`CC(C)n1nccc1NC(=O)COc1ccc(C#N)cc1Cl` gave ALOX12 inh 8.2%.
For COc1ccccc1-c1c(C)nn2c(N)c(-c3ccccc3)cnc12 the results were VP16 counter 28.2%, DT40 TDP1 CPT 6.51µM*, ALOX12 inh 16.7%, TDP1 cell noCPT 5.8µM*, ELG1 repair inh inconclusive and RORg inh 4.9%.
Screening COc1ccc(C(=O)C2CCCN(Cc3cn(C)nc3-c3ccccc3)C2)cc1F (configuration not stated) returned VP16 counter -0.6%, DT40 TDP1 CPT inconclusive, ALOX12 inh -8.9%, TDP1 cell noCPT 25.9µM*, ELG1 repair inh -11.6% and RORg inh 2.6%.
For CCCCSc1cnn(-c2ccccc2)c(=O)c1SCCCC the results were VP16 counter 14.1µM*, DT40 TDP1 CPT inconclusive, ALOX12 inh 0.0%, TDP1 cell noCPT inconclusive, ELG1 repair inh inconclusive and RORg inh inconclusive.
`COC(=O)c1ccc(CNC(=O)C(C)Cl)cc1` (configuration not stated) gave ALOX12 inh -19.8%.
For CC(OC(=O)c1cccc(S(=O)(=O)N2CCCCC2)c1)C(=O)N1CCCc2ccccc21 (configuration not stated) the results were ALOX12 inh -4.3%.
Screening Cc1nnc(N2CCCC(C(=O)NCc3ccccc3)C2)c2nn(-c3ccccc3)c(C)c12 (configuration not stated) returned DT40 TDP1 CPT -8.3%, ALOX12 inh -13.1% and TDP1 cell noCPT -20.2%.
`COC(=O)CN(C)C(=O)c1ccc(OC)c(OC2CCN(C(C)C)CC2)c1` gave VP16 counter -8.1%, DT40 TDP1 CPT -27.1%, ALOX12 inh -2.3%, TDP1 cell noCPT -0.1%, ELG1 repair inh 17.4% and RORg inh -1.3%.
CCOc1ccccc1NC(=O)Nc1ccc(Cl)cc1 was read as VP16 counter inconclusive, DT40 TDP1 CPT inconclusive, ALOX12 inh inconclusive, TDP1 cell noCPT inconclusive, ELG1 repair inh 18.8% and RORg inh inconclusive.
`CCOc1ccc(CCn2c(-c3ccco3)nc3ccccc3c2=O)cc1OCC` gave VP16 counter -0.8%, DT40 TDP1 CPT 1.3µM*, ALOX12 inh -8.8%, TDP1 cell noCPT 0.82µM*, ELG1 repair inh 9.2µM* and RORg inh inconclusive.
COCCN1C(=S)N[C@@H](c2ccccc2)C(C(=O)OC)=C1C was read as VP16 counter -5.0% and RORg inh -24.7%.
O=C(CN1C(=O)S/C(=C/c2cccs2)C1=O)N1CCCC1 was read as DT40 TDP1 CPT -3.0%, ALOX12 inh 3.1%, TDP1 cell noCPT 3.3% and ELG1 repair inh inconclusive.
For COc1cc2c(cc1OC)C(C)N(C(=O)c1cc3c(s1)-c1c(C)cccc1OC3)CC2 (configuration not stated) the results were VP16 counter -4.2%, DT40 TDP1 CPT inconclusive, ALOX12 inh 435.8%, TDP1 cell noCPT 16.4µM*, ELG1 repair inh inconclusive and RORg inh -13.8%.
COC(=O)c1cc(N2C(=O)C3C(C2=O)C2(C)C=CC3(C)O2)ccc1Cl (configuration not stated) was read as VP16 counter 5.62µM*, ELG1 repair inh -3.6% and RORg inh 3.55µM*.
O=C(Nc1ccccc1)c1sc2cc(C(F)(F)F)cnc2c1-c1cccs1 was read as VP16 counter 17.0%, DT40 TDP1 CPT 13µM*, ALOX12 inh inconclusive, TDP1 cell noCPT 11.6µM*, ELG1 repair inh -2.3% and RORg inh 36.4%.
